# Source: PubChem
# CHT inh – human CHT choline transport inhibition. Q9GZV3. CHT-expressing cells, membrane potential dye, choline response; stronger effect = lower value. B-score at 10 µM. hit rate 0.86% among 310,000. AID 488975;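 active = B-score over 3 SD under the library average, and starting fluorescence ratio not unusually high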;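 note: choline stimulus applied at its EC90 after an EC20 pre-addition; B-score computed on integrated fluorescence ratio after choline addition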
# CHT allo act – allosterically activates the human high affinity choline transporter; hit rate 0.49% among 310,000; Q9GZV3; B-score at 10 µM; CHT-expressing cells, membrane potential dye, choline EC20; stronger effect = higher value; LV-AA mutant CHT in HEK293 cells;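 active = initial fluorescence not abnormally high and integrated response B-score, plate-corrected, over 3 SD above library mean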
# PREPL inh – inhibitors of human prolyl oligopeptidase-like enzyme PREPL; hit rate 0.68% among 320,000; recombinant PREPL, fluorescence polarization activity-based probe; inhibition, % at 5.96 µM; in the data active = inhibition above about 43%;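 note: 0% = enzyme with DMSO and 100% = wells lacking enzyme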
# ALR H2O2 inh – blocks human ALR sulfhydryl oxidase activity; hit rate 3.8% among 290,000; inhibition, % (test concentration not listed); purified ALR, DTT oxidation, H2O2 HRP-luminol luminescence; P55789;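 active = mean replicate inhibition above about 79%, with every replicate also reaching it, limit read from the data; inconclusive = only one of the two criteria met; inactive = mean below limit and not every replicate reaching it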
# Target sequence (P55789 whole entry, looked up): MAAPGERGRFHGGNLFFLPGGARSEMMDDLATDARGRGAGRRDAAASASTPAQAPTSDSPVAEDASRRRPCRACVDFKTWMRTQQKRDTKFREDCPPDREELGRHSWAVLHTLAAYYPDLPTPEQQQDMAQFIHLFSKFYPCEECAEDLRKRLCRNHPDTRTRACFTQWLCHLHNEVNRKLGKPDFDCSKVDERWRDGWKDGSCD
# AI-2 QS modul – modulates the Vibrio harveyi AI-2 quorum sensing system; hit rate 0.4% among 300,000; activity change, % at 7.5 µM; Vibrio harveyi JMH597 AI-2 luminescence/OD600 ratio, 9 h; stronger effect = lower value; strain lacks LuxN and CqsS sensors; 0 = neutral-control median; AID 2094; in the data active = activity change below about -75%, passing the limit was not always enough; inconclusive = no clear call, values can overlap the other calls;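 note: luminescence divided by OD600 gain over 9 h not by final OD600 alone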
# Starred values were filed as active, the others as inactive; i = inactive; ? = inconclusive; / = no result given. Shown are actives, neighbours in structure and some others; about 5% of the full set was active somewhere.
SMILES,CHT inh,CHT allo act,PREPL inh,ALR H2O2 inh,AI-2 QS modul
O=C(Nc1c(F)cc(F)cc1Br)c1cc(-c2ccc(O)cc2)on1,i,i,-6,99*,-6
O=c1[nH]c(/C=C\c2ccc(O)c(O)c2)nc(O)c1[N+](=O)[O-],i,i,/,99*,11
Cc1ccc(-c2csc(CC(N)=O)n2)cc1,i,i,-4,91*,2
Cn1nnc(NC(=S)NC(=O)c2cccc3ccccc23)n1,i,i,7,-1,-23
Cc1cc(Nc2ccccc2)n(-c2cccc(Cl)c2)n1,i,i,10,99*,-14
Cc1c2cnn(CC(=O)NCCN3CCOCC3)c(=O)c2c(C)n1Cc1ccccc1,i,i,5,-13,17
CCc1noc(C)c1C(=O)Nc1cc(Cl)ccc1N1CCCC1,i,i,-1,99*,9
CCOC(=O)c1ccccc1NC(=O)COc1ccccc1,i,i,-1,97*,4
Oc1cc(Nc2cccnc2)cc2cccnc12,/,/,29,90*,/
Nc1nn2cc(-c3ccccc3)nc2c2ccccc12,i,i,16,95*,-4
Cc1cccc(CNc2ccc(C(CC(N)=O)NC(=O)c3ccccc3)cc2[N+](=O)[O-])c1 (stereo not given),i,i,-13,-2,18
C/C(=N\NC(=O)c1ccc(Cl)cc1)c1ccccn1,i,i,6,1,-33
COc1ccc2c(c1)c(C(O)CN1CCC3(CC1)OCCO3)c(C)n2C (stereo not given),/,/,/,/,0
CCN(CC(=O)Nc1ccc(N2CCOCC2)cc1)C(=O)COc1ccccc1OC,i,i,-3,91*,0
CSc1ccc(COC(=O)c2cc([N+](=O)[O-])ccc2N2CCOCC2)cc1,i,6.3*,31,-2,38
COCCNC(=O)Nc1ccc2c(c1)N(C)C(=O)c1ccccc1S2,i,i,-3,96*,-7
COc1ccc(N2CCN(C(=O)c3ccc(CS(=O)c4cccc(C)c4)o3)CC2)cc1 (stereo not given),i,i,15,99*,-2
Cc1ccc(S(=O)(=O)N(Cc2c(F)cccc2Cl)C(=O)N2CCN(C)CC2)cc1,i,i,-1,-7,30
O=C(OCC(=O)N1CCCc2ccccc21)c1ccc(F)c(S(=O)(=O)N2CCOCC2)c1,i,i,10,-14,26
c1ccc(-c2cn(-c3ccccc3)c3[n+]2CCCS3)cc1,i,i,7,-2,-6
Cc1cccc(N2CCN(C(=O)c3ccccn3)CC2C)c1 (stereo not given),i,i,2,67,17
COc1cccc(-c2nc(CS(=O)(=O)CC(=O)NCCCN3CCN(C)CC3)c(C)o2)c1,i,i,8,99*,5
COc1ccc(OC)c(-c2nn(-c3ccccc3)cc2C(=O)NCC(c2ccco2)N2CCCC2)c1 (stereo not given),/,/,-37,-3,/
CCOC(=O)c1ccc(NC(=O)CSc2nc3c(c(=O)n2-c2ccccc2OC)SCC3)cc1,i,i,5,99*,28
COc1ccc(C(=O)N2CCN(C(=O)Cc3ccccc3)CC2)cc1,i,i,2,-3,7
SMILES,CHT inh,CHT allo act,PREPL inh,ALR H2O2 inh,AI-2 QS modul
COc1ccc(NC2CCCN(C(=O)CCCn3cncn3)C2)cc1 (stereo not given),i,i,-1,99*,27
CCc1ccc(CN2CCC(n3nccc3NC(=O)C3CCCC3)CC2)cc1,i,i,9,-7,15
Cc1cc(=O)[nH]c2ccc(S(=O)(=O)NC3CCCCC3)cc12,i,i,9,3,15
O=C(NCC(c1cccnc1)N1CCN(c2ccccc2)CC1)C1CCCCC1 (stereo not given),i,i,7,88*,13
COc1ccc(C=C(C(C)=O)C(C)=O)cc1OC,i,i,11,/,14
COc1ccc(/C=N/Nc2ccc([N+](=O)[O-])cc2)cc1O,i,i,22,95*,?
Cc1noc(C)c1C(=O)N1CCN(c2ccccc2O)CC1,/,/,-3,99*,/
CC(C)(C)N1C(=O)c2ccc(C(=O)Nc3ccc(O)cc3)cc2C1=O,i,i,3,98*,2
COC(=O)c1[nH]c2ccc(Cl)cc2c1NC(=O)Oc1ccccc1,i,i,2,100*,33
CN1CCN(c2ccc([N+](=O)[O-])cc2C(=O)N2CCOCC2)CC1,i,i,12,-1,4
Cn1c(NCc2cccc(Br)c2)nc2ccccc21,i,i,11,93*,15
CCOC(=O)/C=C/C(=O)OCC(=O)Nc1cccc(Br)c1,i,i,25,91*,68
Cc1cc(NCCc2ccccc2F)n2ncnc2n1,i,i,-5,1,27
COc1ccc(/C=N/NC(=O)C(=O)Nc2ccccn2)cc1OC,i,i,10,/,15
COc1ccc(N)cc1-n1cnnn1,i,i,-3,11,12
O=C(OCC(=O)N(CCc1ccccc1)Cc1ccccc1)c1ccccc1NCCO,i,i,11,-9,22
Cc1ccc(-c2nnc(SCC(=O)N3CCCC3)o2)cc1C,i,i,15,99*,17
O=C(COc1ccc(Cl)cc1Cl)NNC(=S)NC(=O)c1ccco1,i,i,-5,/,90
C[n+]1c2n(c3ccccc31)N=C(c1ccc(Cl)cc1)CS2,i,i,35,99*,17
C=CCNC(=O)CSc1nc2ccccc2c(=O)n1CCc1ccc(OC)c(OC)c1,i,i,/,-11,8
Cc1ccsc1C(=O)N1CCN(c2ncc(C(F)(F)F)cc2Cl)CC1,i,i,12,2,8
COc1ccc(OC)c(NC(=O)COC(=O)c2c(C)noc2C)c1,/,/,6,-14,/
COc1ccc(Cc2c(O)nc(SCC(=O)NC(C)(C)C)[nH]c2=O)cc1,i,i,1,84*,7
COc1cc(/C(C)=N/NC(=O)CSc2nnc(C)s2)ccc1O,i,i,-3,95*,25
COc1ccc(Cn2c(-c3ccc(OC)cc3)n[nH]c2=S)cc1,i,i,-15,95*,10
N=c1oc2ccccc2cc1-c1nc2ccccc2c(=O)[nH]1,i,i,5,94*,0
c1ccc2c(c1)nc(NCc1ccc3c(c1)OCO3)n2CCN1CCOCC1,i,i,9,?,28
